Here are results for 104 compounds from PubChem BioAssay.

This experiment addresses Pantothenate synthetase (Mycobacterium tuberculosis (strain ATCC 25618 / H37Rv)) (UniProt P9WIL5). As to the kind of experiment: Recombinant Mtb pantothenate synthetase (PanC) inhibitors, coupled enzyme, confirmatory (AID 375).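 Also: 0% = full reaction with vehicle and 100% = no enzyme background.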 Particulars: coupled enzyme assay; at 10 µM, stronger effect = higher value.

Unmarked numbers belong to inactive results. No rule for the calls is given here.

Chain of Pantothenate synthetase (Mycobacterium tuberculosis (strain ATCC 25618 / H37Rv)) (P9WIL5 whole entry, looked up): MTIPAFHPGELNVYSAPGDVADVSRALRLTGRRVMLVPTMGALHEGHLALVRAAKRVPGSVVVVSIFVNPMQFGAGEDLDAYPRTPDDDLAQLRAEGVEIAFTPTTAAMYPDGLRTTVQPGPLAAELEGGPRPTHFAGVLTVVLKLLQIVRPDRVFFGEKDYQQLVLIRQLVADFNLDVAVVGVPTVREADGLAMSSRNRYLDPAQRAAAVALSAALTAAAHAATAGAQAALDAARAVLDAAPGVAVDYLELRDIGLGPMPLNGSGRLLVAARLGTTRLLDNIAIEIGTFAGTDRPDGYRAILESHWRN

One may read the inhibition as the change of the read-out against control, counted positive when it falls. In the case of `CCCCOCCCNC(=O)c1ccc(NC(C)=O)cc1`, the inhibition is 0%.
Turning to `C=CCSc1nnc(-c2ccccc2NC(C)=O)c(=O)[nH]1`, the inhibition was 0%.
Consider `CCOC(=O)CN1C2=NCCN2c2ccccc21`, for which the inhibition was 6%.
The figure for `O=C1CC(N2CCC(C(=O)N3CCCCC3)CC2)C(=O)N1` (centres undefined) is 11%.
The figure for `COc1ccc(N2C(=O)C3CCCN3C2c2ccc(F)cc2)cc1Cl` (centres undefined) is 1%; for `O=S(=O)(c1ccc(OCC(O)CN2CCN(c3ccccc3)CC2)cc1)N1CCOCC1` (centres undefined) it is 7%.
`CC(=Nc1ccc(C)c(C)c1)C1=C(O)CCC1=O`: the inhibition is 3%.
As for `COc1ccc2nc(S(=O)Cc3ncc(C)c(OC)c3C)[nH]c2c1` (centres undefined), the inhibition was 4%.
On to `CN1CCN(C(=O)C2CCN(S(=O)(=O)c3ccc4c(c3)oc(=O)n4C)CC2)CC1`, for which the inhibition is 0%.
Take `Cc1cc2n(n1)C(c1ccccc1)Nc1ccccc1-2` (centres undefined): the inhibition was 7%.
As for `COc1ccc(-c2nnc(SCC(=O)Nc3cc(C)on3)n2C)cc1OC`, the inhibition is 5%.
On to `CCC(=O)Nc1ccc2nc(SCC(=O)N3CCCC3)sc2c1`, for which the inhibition was 0%.
The figure for `O=C(Nc1cccc2ccccc12)c1ccc(Br)o1` is 0%; for `COC(=O)c1ccc(Cl)c(NC(C)=O)c1` it is 4%.
With `CCOC(=O)c1c(C)[nH]c(C=Nc2ccccc2)c1O`, the inhibition was 0%.
With `COC(=O)c1c(-c2ccc(F)cc2)noc1N`, the inhibition was 2%.
Regarding `O=C(c1cnn2c(C(F)(F)F)cc(-c3ccco3)nc12)N1CCc2ccccc2C1`, the inhibition is 3%.
Regarding `Cc1ccc(CCNC(=O)CC2Oc3ccc(C)cc3NC2=O)cc1` (centres undefined), the inhibition was 0%.
`Nc1nc(Cl)nc2c1ncn2[C@@H]1O[C@H](CO)[C@@H](O)[C@H]1O`: the inhibition is 3%.
In the case of `COC(=O)C1=C(C)Nc2ncnn2C1c1ccco1` (centres undefined), the inhibition is 0%.
Turning to `Cn1c(=O)n(C)c2cc(NC(=O)C(F)(F)F)ccc21`, the inhibition is 0%.
For the compound `Cn1cc(CC(=O)Nc2cccc(C#N)c2)c2ccccc21`, the inhibition is 6%.
In the case of `O=C(COC(=O)C1(c2ccccc2F)CCCC1)NC1CCS(=O)(=O)C1` (centres undefined), the inhibition was 3%.
Under `Cc1cccc(-c2cc3nc4c(c(N5CCC6(CC5)OCCO6)n3n2)CCCC4)c1` stands 4%; under `O=C(NC1CCCCC1)N(Cc1ccccc1)Cc1ccco1`, 1%; under `COc1ccc(C(O)Cn2c(=N)n(CCCN(C)C)c3ccccc32)cc1` (centres undefined), 0%.
On to `Cn1c(SCc2ccc3c(c2)OCO3)nnc1-c1ccccc1`, for which the inhibition is 0%.
Take `CN(C(=O)C1CCCO1)c1nnc(-c2ccncc2)s1` (centres undefined): the inhibition is 1%.
`CCCCC(c1nnnn1CS(=O)(=O)c1ccc(C)cc1)N1CCN(c2ccccc2)CC1` (centres undefined): the inhibition is 0%.
Regarding `O=C(c1ccco1)N1CCN(C(=O)C2CC(c3ccc(F)cc3)=NO2)CC1` (centres undefined), the inhibition is 0%.
Take `CC(C)NC(=O)c1ccc2c(c1)nnn2C`: the inhibition is 0%.
Under `CCn1c(COc2cccc3ccccc23)nnc1SCC(N)=O` stands 9%.
The figure for `Cc1ccc(NC(=O)CNc2cccc(C)c2C)c(C)c1` is 0%; for `COCCn1c(CN2CCN(c3ccccc3F)CC2)nc2c1c(=O)n(C)c(=O)n2C` it is 6%; for `O=C(c1ccccc1F)N1CCN(Cc2cccc(Cl)c2)CC1` it is 5%.
The figure for `COc1ccccc1C(O)P(=O)(OC(C)C)c1ccc(N(C)C)cc1` (centres undefined) is 0%; for `CCOC(=O)CN1C(=O)C(=O)c2cccc(C)c21` it is 0%; for `COc1c2ccoc2nc2c(OC)c(OCC(O)C(C)(C)O)ccc12` (centres undefined) it is 0%.
As to `CCOC(=O)C1CCCN(C/C(O)=C(\C#N)c2nc(-c3ccc(Cl)cc3)cs2)C1` (centres undefined), the inhibition is 5%.
Regarding `CCN(CC)c1ccc(NC(=O)CN2CCN(CC(=O)Nc3ccccc3F)CC2)cc1`, the inhibition was 1%.
Consider `O=C(O)CCc1ccc(-c2cccs2)n1CCC(=O)O`, for which the inhibition is 1%.
For the compound `CC1=C(C(=O)Nc2ccc(F)cc2)C(c2cccc(C)c2)n2nc(CCCO)nc2N1` (centres undefined), the inhibition is 6%.
The figure for `COc1ccc(C)cc1S(=O)(=O)N(CC(=O)O)c1ccccc1` is 0%; for `CCOc1ccc(NC(=O)C2CC(=O)N(CC)C(=Nc3ccc4c(c3)OCO4)S2)cc1` (centres undefined) it is 3%; for `CS(=O)(=O)N(CC(=O)NC1CC1)c1cccc(F)c1` it is 0%.
`COCCN(C(=O)c1csnn1)C(C(=O)NC1CCCCC1)c1cccs1` (centres undefined): the inhibition is 2%.
Consider `CCOC(=O)N1CCN(S(=O)(=O)c2ccc(OCC)c(C)c2)CC1`, for which the inhibition is 0%.
Regarding `CN(C(=O)c1ccno1)c1nnc(-c2cnccn2)s1`, the inhibition was 2%.
Under `Nc1ncnc2nc(SCCN3CCCCC3)[nH]c12` stands 4%; under `CC1CCc2nn(CC(=O)NCc3ccc(F)cc3)cc2C1` (centres undefined), 7%.
On to `CCn1c(SCc2cccc(C(F)(F)F)c2)nnc1-c1ccco1`, for which the inhibition is 0%.
In the case of `CC(C)n1c(=NC(=O)c2ccco2)c(C#N)cc2c(=O)n3ccccc3cc21`, the inhibition is 0%.
Take `Cc1cccc(OCC(=O)N(Cc2cccs2)C2CCS(=O)(=O)C2)c1C` (centres undefined): the inhibition is 3%.
As to `Nc1ccc2cn[nH]c2c1`, the inhibition is 0%.
Consider `Cc1cc(NC(=O)CSc2nc3ccccc3n2CC(=O)N2CCCCC2)no1`, for which the inhibition is 0%.
Consider `CC12CCC(C(=O)N3CCCCC3)(CC1=O)C2(C)C` (centres undefined), for which the inhibition is 0%.
Under `C=CCSc1nnc2n(-c3ccccc3OC)c(=O)c3c4c(sc3n12)CCC4` stands 0%; under `Cc1cccc(Cn2c(SCCN3CCCCC3)nc3c2c(=O)[nH]c(=O)n3C)c1`, 0%.
For `Cc1cc(=O)oc(C)c1C(=O)O`, the inhibition is 0%.
Regarding `CCS(=O)(=O)N1CCCC(c2nc(-c3cccc(OC)c3)no2)C1` (centres undefined), the inhibition was 0%.
The figure for `C=CCSc1ncccc1C(=O)O` is 0%; for `CC(C)c1nnc(NC(=O)CCC(=O)NCc2ccc3c(c2)OCO3)s1` it is 3%; for `CC(C)Cc1nc(N2CCN(C(=O)c3ccco3)CC2)c(C#N)c2c1CCC2` it is 5%.
Turning to `CN1Cc2c(N)cccc2C(c2ccccc2)C1` (centres undefined), the inhibition was 0%.
The figure for `O=C(C1=C(O)C(=O)N(c2ncccn2)C1c1cccc(Cl)c1)c1ccco1` (centres undefined) is 0%; for `CS(=O)(=O)N(CC(=O)NCc1ccccn1)c1ccc2c(c1)OCCO2` it is 0%; for `CCCc1cc(-c2n[nH]c(C)c2-c2ccc(C(=O)OCC)o2)c(O)cc1O` it is 6%.
Regarding `CCCCN=CC1=C(O)C(C(=O)OC)C(C)(C)CC1=O` (centres undefined), the inhibition was 0%.
In the case of `COc1ccc(-c2cc3c(=O)n(CC(=O)NC4CCN(Cc5ccccc5)CC4)ncn3n2)cc1`, the inhibition was 1%.
Turning to `O=C1CC(c2ccc(S(=O)(=O)N3CCN(c4ccccc4)CC3)cc2)CN1` (centres undefined), the inhibition is 0%.
Consider `COc1cccc(-n2nnc3c(=O)n(Cc4cccc(F)c4)cnc32)c1`, for which the inhibition is 4%.
The figure for `O=C(NS(=O)(=O)c1ccc(NC(=O)C2CCCO2)cc1)c1ccccc1` (centres undefined) is 0%; for `CC(C(=O)NCCCN1CCOCC1)n1cccc1C(=O)c1ccccc1` (centres undefined) it is 0%; for `NC(=O)CSCc1ccc(Br)cc1` it is 0%.
With `CN(CC(=O)O)S(=O)(=O)c1cc(Cl)ccc1Cl`, the inhibition is 1%.
The figure for `CCOC(=O)N1CCN(C(=O)c2ccc(CS(=O)(=O)c3c(Cl)cccc3Cl)o2)CC1` is 0%; for `CCOCC(=O)Nc1c(C(=O)Nc2ccc(OC)cc2OC)oc2ccccc12` it is 0%; for `COCCOC(=O)c1cc(C(=O)c2cc(F)ccc2O)coc1=N` it is 2%.
As for `O=S(=O)(NCC1CCCO1)c1cc(Cl)ccc1Br` (centres undefined), the inhibition is 0%.
In the case of `COc1ccccc1C1C(C(C)=O)=C(O)C(=O)N1CCc1ccccc1` (centres undefined), the inhibition is 8%.
`COc1ccc(-n2ncc3c(N4CCC(C)CC4)ncnc32)cc1`: the inhibition was 1%.
Under `Cc1nc2scc(-c3ccco3)c2c(=O)n1/N=C/N(C)C` stands 0%; under `CC1Oc2ccccc2N(Cc2ccccc2Cl)C1=O` (centres undefined), 9%.
On to `Cc1ccc(NC(=O)COc2nc(C)cs2)cc1`, for which the inhibition is 1%.
As for `Cc1onc(-c2ccccc2)c1C(=O)N[C@@H]1C(=O)N2[C@@H]1SC(C)(C)[C@@H]2C(=O)O`, the inhibition was 0%.
On to `O=C(NCc1nnc(SCC(=O)N2CCC(Cc3ccccc3)CC2)o1)c1ccccc1F`, for which the inhibition was 0%.
Under `COc1ccc(-n2c(Cc3cccn3C)nnc2SCC(=O)Nc2cccc(Cl)c2)cc1` stands 2%.
For the compound `COC(=O)c1c(C)oc2ccc(NS(=O)(=O)c3cccs3)cc12`, the inhibition is 0%.
Take `Cc1cc(C)c(C)c(OCC(=O)NCC2CCCO2)c1` (centres undefined): the inhibition was 0%.
Under `CN(Cc1ccccc1)C(=O)c1ccccc1NC(=O)c1ccco1` stands 0%; under `C/C(=C\C(=O)c1ccc(F)cc1)Nc1ccc(N2CCOCC2)cc1`, 0%; under `NC(=O)c1c(NC(=O)Cc2cccs2)sc2c1CCC2`, 0%.
`CC(C)OC(=O)C(CC(=O)O)NCc1ccccc1` (centres undefined): the inhibition was 1%.
With `O=C(C1CCN(c2nnc(-n3cccc3)s2)CC1)N1CCOCC1`, the inhibition is 0%.
The figure for `Cc1ccc(F)cc1NC(=O)c1cccc2nccnc12` is 1%.
Take `COc1ccc(S(=O)(=O)N(CCN2CCOCC2)Cc2cc(OC)ccc2OC)cc1`: the inhibition was 4%.
Turning to `Cc1ccc(-n2c(C)cc3c2CCCC3=O)cc1`, the inhibition was 0%.
Take `CCCc1c(O)nc(SCC(=O)NCCc2ccc(OC)c(OC)c2)[nH]c1=O`: the inhibition is 0%.
`Cc1cccc(C(=O)N2CCC(n3nnc4cc(F)ccc43)CC2)c1`: the inhibition is 0%.
For the compound `CC1CN(c2nc3ccccn3c(=O)c2/C=C(\C#N)S(=O)(=O)c2ccccc2)CC(C)O1` (centres undefined), the inhibition was 5%.
As for `Cc1ccsc1C1C2=C(CCCC2=O)Nc2ncnn21` (centres undefined), the inhibition was 0%.
For the compound `O=C(CN1CCCN(S(=O)(=O)c2ccc(Br)cc2)CC1)Nc1ccc2cn[nH]c2c1`, the inhibition was 0%.
Under `CCCN1C(=O)c2cc(C(=O)O)ccc2C1O` (centres undefined) stands 0%.
Regarding `COCC(=O)Nc1sc2c(c1C(=O)OC)C(C(=O)OC)CC2` (centres undefined), the inhibition is 0%.
